Assay results published in the supplement of paper PMC11732987, “Enantioselective OTUD7B fragment discovery through chemoproteomics screening and high-throughput optimisation” (Communications Chemistry, 2025).

Legend:
Test in all cases: log2 ratio of Biotin-Ahx-Ub-VS probe labelling (fragment/DMSO); higher = less target engagement (more negative = stronger competition), active = hit call of the paper (q ≤ 0.05, log2 ratio ≤ -1)
Settings in all cases: compound concentration: 200 uM; treatment time: 3 h
USP42 = target: T1, USP42 (UniProt Q9H9J4)
T1 sequence (whole entry): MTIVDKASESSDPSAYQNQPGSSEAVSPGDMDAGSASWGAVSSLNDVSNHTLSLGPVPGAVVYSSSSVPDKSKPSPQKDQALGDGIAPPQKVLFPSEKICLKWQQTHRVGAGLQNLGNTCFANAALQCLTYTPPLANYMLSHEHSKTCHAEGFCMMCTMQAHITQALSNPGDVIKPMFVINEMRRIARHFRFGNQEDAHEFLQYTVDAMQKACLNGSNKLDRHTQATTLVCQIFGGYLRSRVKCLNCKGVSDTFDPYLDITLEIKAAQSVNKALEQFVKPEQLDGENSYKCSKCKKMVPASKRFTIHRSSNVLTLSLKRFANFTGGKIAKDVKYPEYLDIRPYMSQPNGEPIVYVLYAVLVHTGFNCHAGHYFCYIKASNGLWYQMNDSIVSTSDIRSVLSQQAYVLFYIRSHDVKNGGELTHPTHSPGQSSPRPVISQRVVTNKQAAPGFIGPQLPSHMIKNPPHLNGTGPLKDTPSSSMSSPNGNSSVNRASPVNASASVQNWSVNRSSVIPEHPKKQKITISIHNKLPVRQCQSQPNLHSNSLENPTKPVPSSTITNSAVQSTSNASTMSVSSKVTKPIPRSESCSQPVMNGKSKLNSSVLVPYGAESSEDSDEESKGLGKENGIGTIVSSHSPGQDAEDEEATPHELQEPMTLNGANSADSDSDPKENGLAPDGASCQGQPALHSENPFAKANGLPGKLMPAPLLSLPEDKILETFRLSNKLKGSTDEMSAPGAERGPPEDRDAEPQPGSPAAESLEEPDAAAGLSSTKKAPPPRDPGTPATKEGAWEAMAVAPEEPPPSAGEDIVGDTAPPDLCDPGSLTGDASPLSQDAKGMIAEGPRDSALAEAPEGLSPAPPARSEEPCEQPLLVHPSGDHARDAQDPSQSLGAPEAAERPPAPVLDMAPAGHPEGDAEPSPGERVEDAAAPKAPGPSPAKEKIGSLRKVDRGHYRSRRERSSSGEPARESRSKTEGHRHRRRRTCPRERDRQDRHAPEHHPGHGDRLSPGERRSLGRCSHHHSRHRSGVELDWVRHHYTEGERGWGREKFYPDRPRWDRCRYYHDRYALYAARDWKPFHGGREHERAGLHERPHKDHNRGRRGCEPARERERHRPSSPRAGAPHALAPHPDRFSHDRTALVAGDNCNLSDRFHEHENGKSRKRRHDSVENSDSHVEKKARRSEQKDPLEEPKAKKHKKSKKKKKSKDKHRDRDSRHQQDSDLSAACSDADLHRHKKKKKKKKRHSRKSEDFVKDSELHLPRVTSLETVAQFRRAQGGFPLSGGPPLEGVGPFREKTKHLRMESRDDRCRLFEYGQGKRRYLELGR
Procedure, shortened: (§1)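 Labelled DUBs were enriched with NeutrAvidin, digested with LysC and trypsin, and run by diaPASEF LC-MS/MS. The labelling used Biotin-Ahx-Ub-VS at 0.5 µM final for 1 h on HEK293T lysate (495 µg per sample) previously treated in triplicate with fragment at 200 µM or vehicle for 3 h. Values are average log2 fragment/vehicle ratios by unpaired t-test on global-median-normalised Spectronaut quantities of proteins with ≥2 unique peptides.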

USP46 = USP46 (UniProt P62068)
Procedure, shortened: as §1

USP47 = target: T2, USP47 (UniProt Q96K76)
T2 sequence (whole entry): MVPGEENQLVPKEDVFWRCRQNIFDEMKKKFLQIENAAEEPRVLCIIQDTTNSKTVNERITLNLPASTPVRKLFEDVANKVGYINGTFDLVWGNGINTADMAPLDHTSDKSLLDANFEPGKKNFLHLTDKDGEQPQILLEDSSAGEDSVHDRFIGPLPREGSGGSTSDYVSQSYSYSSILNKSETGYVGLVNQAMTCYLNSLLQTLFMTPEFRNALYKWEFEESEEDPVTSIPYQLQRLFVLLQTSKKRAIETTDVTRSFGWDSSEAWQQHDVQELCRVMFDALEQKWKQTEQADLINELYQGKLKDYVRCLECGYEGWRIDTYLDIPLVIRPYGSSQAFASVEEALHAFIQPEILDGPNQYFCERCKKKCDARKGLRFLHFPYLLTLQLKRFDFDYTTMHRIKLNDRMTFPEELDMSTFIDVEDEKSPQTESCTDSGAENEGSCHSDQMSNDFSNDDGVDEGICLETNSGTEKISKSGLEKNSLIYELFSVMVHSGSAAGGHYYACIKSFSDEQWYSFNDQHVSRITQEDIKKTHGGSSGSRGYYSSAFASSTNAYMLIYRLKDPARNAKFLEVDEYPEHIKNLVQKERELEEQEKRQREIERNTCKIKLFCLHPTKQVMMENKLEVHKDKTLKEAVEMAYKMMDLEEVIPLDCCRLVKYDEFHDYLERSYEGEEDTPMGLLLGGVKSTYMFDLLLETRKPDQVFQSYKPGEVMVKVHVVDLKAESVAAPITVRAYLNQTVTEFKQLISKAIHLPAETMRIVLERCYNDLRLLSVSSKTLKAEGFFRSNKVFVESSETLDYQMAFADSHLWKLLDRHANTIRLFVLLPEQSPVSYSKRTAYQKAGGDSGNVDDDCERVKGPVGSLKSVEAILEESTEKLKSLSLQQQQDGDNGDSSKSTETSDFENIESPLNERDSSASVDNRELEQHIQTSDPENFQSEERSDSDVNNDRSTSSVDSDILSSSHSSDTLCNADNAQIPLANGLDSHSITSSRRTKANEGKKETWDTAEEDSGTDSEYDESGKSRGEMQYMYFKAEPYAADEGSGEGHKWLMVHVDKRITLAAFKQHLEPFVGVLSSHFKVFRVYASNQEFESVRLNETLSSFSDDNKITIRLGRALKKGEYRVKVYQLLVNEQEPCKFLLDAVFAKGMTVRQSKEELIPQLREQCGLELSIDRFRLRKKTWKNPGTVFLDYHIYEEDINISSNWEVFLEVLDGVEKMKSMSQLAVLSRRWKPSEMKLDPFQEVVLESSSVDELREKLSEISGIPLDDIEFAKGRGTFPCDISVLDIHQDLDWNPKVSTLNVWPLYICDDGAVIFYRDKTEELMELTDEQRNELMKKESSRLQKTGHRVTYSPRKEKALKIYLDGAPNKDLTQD
Procedure, shortened: as §1

USP48 = target: T3, USP48 (UniProt Q86UV5)
T3 sequence (whole entry): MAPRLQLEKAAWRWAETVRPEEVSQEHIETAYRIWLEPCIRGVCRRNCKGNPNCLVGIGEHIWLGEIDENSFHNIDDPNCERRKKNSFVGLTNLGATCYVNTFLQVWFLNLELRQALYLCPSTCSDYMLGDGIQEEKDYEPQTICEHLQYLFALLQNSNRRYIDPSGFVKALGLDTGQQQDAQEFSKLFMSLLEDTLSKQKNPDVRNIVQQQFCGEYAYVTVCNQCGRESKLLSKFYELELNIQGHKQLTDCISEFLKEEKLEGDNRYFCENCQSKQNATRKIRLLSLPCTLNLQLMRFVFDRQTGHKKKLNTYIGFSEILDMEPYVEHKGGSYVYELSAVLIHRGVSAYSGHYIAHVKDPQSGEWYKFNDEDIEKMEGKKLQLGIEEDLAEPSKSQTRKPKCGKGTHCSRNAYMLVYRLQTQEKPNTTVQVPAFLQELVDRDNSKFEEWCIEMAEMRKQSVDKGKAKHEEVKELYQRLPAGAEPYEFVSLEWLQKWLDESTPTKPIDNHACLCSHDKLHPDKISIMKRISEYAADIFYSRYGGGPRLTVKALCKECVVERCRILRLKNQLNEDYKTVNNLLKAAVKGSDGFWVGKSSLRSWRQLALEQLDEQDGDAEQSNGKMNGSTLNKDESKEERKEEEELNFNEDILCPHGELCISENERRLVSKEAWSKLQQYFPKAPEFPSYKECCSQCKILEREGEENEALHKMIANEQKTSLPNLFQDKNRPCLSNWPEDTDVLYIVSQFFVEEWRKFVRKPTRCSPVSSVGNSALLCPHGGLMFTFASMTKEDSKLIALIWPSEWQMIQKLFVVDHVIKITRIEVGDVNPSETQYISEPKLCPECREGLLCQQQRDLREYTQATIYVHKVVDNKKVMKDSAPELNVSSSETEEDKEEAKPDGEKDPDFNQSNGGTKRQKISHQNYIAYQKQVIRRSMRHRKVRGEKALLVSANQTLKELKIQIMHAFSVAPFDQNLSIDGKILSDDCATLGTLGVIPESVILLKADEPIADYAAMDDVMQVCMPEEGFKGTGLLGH
Procedure, shortened: as §1

USP5 = target: T4, USP5 (UniProt P45974)
T4 sequence (whole entry): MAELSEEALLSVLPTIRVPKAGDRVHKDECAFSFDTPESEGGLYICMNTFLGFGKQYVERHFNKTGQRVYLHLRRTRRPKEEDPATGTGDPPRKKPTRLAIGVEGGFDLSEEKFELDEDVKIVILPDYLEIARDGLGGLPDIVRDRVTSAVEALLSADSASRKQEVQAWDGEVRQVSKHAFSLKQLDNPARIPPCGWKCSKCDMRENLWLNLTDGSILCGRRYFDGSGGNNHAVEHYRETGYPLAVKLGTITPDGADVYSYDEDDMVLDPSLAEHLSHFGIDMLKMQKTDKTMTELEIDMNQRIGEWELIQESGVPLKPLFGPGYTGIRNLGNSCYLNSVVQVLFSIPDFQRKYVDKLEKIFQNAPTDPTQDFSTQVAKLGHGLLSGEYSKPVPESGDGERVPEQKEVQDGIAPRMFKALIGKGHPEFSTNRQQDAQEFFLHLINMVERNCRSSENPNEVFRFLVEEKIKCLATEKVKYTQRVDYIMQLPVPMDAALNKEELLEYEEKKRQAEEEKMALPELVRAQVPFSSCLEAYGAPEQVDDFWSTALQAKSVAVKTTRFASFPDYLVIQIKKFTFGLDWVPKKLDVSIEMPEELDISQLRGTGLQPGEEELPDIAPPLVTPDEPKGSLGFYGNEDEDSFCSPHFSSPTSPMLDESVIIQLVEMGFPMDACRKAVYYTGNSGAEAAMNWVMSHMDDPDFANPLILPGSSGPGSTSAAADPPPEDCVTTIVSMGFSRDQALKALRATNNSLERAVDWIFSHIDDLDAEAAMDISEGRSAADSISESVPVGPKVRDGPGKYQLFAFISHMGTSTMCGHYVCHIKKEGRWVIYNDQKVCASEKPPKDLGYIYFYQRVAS
Procedure, shortened: as §1

USP54 = USP54 (UniProt Q70EL1)
Procedure, shortened: as §1

USP7 = USP7 (UniProt Q93009)
Procedure, shortened: as §1

USP8 = target: T5, USP8 (UniProt P40818)
T5 sequence (whole entry): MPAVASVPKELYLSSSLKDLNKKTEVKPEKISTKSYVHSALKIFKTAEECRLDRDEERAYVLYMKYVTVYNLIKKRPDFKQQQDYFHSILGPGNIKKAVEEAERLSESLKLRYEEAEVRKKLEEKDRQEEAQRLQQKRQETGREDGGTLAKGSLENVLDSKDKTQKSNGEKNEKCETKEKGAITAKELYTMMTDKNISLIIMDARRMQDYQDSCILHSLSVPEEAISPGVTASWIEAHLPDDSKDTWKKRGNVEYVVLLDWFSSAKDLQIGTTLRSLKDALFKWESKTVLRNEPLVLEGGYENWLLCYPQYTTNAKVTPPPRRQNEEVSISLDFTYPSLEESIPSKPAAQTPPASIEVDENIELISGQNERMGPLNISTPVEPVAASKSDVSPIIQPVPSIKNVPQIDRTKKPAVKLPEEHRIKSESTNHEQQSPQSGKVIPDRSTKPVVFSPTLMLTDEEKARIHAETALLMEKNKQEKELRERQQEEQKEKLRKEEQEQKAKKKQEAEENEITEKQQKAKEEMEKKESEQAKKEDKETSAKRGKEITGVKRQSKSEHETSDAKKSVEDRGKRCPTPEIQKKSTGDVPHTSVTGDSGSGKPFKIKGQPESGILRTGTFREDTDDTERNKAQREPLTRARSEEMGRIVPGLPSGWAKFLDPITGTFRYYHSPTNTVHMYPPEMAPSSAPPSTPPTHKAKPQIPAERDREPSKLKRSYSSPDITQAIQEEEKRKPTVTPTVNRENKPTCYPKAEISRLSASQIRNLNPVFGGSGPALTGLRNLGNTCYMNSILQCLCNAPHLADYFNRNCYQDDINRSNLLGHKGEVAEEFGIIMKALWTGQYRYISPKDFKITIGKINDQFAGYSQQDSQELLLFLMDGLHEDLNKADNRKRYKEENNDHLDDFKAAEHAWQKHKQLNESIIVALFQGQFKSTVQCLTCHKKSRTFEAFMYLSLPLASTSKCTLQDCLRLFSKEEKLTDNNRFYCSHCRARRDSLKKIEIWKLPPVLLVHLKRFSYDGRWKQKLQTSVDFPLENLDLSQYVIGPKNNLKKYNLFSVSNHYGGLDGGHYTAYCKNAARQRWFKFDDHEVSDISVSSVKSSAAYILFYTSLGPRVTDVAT
Procedure, shortened: as §1

USP9X = USP9X (UniProt Q93008)
Procedure, shortened: as §1

UniProt O00487 = target: UniProt O00487
Procedure, shortened: as §1

Measured: log2 ratio of Biotin-Ahx-Ub-VS probe labelling

UniProt O00487, sequence (O00487 whole entry): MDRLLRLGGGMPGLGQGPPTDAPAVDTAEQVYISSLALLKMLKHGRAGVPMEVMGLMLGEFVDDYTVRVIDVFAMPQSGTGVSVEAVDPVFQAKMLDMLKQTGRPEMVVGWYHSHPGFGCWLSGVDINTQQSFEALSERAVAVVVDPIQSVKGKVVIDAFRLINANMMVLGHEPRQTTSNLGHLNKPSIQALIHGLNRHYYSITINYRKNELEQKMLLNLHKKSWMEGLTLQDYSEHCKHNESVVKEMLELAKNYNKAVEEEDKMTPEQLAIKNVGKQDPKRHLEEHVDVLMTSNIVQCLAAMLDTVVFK
USP46, sequence (P62068 whole entry): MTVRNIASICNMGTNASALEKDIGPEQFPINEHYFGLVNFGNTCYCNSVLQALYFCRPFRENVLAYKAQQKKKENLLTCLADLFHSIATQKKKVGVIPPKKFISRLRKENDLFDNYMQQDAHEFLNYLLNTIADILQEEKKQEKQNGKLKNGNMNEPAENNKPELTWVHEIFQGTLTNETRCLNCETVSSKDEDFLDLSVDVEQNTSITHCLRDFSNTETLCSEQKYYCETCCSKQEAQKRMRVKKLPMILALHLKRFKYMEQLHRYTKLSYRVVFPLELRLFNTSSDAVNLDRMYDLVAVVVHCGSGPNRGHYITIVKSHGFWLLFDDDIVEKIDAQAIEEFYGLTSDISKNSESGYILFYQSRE
USP7, sequence (Q93009 whole entry, looked up): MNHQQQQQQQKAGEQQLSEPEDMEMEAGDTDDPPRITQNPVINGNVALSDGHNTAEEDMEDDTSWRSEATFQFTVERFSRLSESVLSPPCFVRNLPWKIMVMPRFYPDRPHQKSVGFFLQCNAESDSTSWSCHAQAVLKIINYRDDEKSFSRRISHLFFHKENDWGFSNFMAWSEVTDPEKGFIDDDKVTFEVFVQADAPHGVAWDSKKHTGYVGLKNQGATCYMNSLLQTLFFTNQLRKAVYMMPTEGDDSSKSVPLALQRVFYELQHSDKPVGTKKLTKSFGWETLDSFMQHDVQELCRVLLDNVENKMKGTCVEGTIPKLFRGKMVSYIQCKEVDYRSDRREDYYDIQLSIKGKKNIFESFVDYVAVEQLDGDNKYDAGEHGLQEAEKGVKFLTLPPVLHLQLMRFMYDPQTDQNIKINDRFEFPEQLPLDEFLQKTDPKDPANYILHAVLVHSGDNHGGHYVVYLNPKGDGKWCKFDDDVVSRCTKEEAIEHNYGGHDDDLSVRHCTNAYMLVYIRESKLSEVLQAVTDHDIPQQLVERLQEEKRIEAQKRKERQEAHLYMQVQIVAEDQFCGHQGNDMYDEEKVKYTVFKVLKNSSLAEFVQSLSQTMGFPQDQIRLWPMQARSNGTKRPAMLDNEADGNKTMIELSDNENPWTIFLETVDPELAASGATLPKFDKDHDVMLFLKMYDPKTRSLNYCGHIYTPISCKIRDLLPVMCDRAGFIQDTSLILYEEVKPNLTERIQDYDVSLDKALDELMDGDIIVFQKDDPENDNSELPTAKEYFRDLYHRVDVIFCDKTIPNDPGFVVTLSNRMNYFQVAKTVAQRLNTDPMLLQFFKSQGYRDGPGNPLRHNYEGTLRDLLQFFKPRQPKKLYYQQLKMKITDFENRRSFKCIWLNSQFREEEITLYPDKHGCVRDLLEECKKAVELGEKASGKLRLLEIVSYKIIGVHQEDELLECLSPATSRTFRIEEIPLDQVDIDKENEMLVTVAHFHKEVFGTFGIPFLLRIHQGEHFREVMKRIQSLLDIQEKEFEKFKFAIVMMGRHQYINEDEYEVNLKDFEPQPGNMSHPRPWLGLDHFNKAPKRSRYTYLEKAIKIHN
USP9X, sequence (Q93008 whole entry): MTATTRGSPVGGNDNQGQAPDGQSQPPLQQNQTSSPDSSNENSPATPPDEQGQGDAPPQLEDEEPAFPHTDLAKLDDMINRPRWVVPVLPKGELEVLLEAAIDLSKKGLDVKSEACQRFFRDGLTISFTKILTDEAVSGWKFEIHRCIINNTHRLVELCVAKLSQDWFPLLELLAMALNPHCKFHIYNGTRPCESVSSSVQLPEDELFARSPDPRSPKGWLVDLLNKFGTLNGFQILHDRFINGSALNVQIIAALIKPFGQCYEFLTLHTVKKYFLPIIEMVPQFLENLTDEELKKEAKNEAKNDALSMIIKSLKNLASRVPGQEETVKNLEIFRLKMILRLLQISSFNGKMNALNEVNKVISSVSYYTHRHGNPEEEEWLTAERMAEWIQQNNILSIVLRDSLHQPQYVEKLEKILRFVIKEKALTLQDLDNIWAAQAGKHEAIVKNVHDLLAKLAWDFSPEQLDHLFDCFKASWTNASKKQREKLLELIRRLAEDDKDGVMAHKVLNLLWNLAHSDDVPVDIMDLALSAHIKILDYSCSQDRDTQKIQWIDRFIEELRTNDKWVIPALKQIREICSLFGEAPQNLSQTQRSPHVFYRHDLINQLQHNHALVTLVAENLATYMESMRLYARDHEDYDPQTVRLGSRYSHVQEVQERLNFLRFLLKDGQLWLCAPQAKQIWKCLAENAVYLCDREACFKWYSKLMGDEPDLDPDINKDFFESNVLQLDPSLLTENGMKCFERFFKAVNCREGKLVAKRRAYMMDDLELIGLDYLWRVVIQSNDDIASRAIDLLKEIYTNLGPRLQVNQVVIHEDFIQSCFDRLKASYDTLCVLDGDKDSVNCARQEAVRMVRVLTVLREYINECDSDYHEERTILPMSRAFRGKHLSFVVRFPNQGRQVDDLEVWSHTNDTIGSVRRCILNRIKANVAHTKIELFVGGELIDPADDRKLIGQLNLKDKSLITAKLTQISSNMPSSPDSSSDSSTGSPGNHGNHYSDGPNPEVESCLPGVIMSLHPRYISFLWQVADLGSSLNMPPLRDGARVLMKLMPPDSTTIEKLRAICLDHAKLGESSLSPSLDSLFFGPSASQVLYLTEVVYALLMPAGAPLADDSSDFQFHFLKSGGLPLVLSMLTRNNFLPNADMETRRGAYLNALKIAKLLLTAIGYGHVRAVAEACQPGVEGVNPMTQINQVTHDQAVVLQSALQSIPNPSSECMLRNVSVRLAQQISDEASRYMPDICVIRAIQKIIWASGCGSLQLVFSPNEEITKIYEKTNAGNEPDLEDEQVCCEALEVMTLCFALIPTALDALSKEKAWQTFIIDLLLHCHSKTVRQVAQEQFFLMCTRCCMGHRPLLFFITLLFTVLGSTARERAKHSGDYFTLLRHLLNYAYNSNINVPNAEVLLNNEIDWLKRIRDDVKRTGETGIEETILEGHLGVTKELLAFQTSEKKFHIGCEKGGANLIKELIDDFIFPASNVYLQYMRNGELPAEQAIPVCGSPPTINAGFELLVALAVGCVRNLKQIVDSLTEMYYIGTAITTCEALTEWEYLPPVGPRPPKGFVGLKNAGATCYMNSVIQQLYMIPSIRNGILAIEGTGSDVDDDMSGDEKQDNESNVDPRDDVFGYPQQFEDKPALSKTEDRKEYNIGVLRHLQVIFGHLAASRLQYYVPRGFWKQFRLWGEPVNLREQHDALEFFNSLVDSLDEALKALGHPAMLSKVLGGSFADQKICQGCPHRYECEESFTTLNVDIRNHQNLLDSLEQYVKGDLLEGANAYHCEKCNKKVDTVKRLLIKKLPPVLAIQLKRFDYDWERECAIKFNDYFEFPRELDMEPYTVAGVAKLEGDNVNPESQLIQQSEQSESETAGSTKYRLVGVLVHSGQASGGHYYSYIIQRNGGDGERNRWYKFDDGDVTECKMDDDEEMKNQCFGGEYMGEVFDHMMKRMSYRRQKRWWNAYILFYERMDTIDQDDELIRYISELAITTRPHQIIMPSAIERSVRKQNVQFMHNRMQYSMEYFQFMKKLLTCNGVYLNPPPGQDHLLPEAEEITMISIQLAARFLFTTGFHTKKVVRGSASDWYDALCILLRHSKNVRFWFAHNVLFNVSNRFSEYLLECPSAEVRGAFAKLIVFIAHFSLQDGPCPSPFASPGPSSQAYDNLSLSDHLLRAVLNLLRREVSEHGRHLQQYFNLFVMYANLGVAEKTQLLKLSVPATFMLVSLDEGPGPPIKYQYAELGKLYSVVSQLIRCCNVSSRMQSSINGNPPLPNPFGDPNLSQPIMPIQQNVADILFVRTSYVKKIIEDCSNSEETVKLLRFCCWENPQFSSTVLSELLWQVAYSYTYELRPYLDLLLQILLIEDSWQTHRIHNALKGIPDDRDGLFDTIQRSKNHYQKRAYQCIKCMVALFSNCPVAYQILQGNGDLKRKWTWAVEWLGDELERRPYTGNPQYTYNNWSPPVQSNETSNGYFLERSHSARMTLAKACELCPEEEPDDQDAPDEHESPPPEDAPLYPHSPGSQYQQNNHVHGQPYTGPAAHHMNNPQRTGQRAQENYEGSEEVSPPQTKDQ

O=C(CCl)Nc1ccc(F)cc1Cl
active: USP47 -1.41
inactive: USP42 0.367 | USP46 -0.157 | USP48 -0.144 | USP5 -0.28 | USP54 0.679 | USP7 -0.395 | USP8 -0.165 | USP9X -0.538 | UniProt O00487 -0.0503

N#Cc1ccccc1N1CCN(C(=O)CCl)CC1
inactive: USP42 0.456 | USP46 -0.871 | USP47 -0.514 | USP48 -1.04 | USP5 -0.123 | USP54 1.03 | USP8 -0.729 | USP9X -0.651 | UniProt O00487 0.0611
active: USP7 -1.73
